Assay results published in PubChem BioAssay (EPA / NIEHS).
Records with an inconclusive call do not appear. Some structures have more than one record in an assay (separate samples or runs), and their calls can disagree. Activity calls are given as the source filed them. The calls were made as follows: active = hit-call score of the fitted dose curve at least 0.9, where 1 is the maximum; inconclusive = response in the unintended direction; inactive = score below 0.9.

Experiments:
[1] = ATG_XTT_Cytotoxicity: Cytotoxicity Assessment in the Attagene TRANS-FACTORIAL HepG2 Assay (AID 2283584);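 as to AC50: cells exposed to compound for 24 h before reading; active means loss of viability signal versus DMSO baseline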
In short: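 HepG2 human liver cells, transiently transfected with multiple GAL4-UAS reporter units, were dosed and read at 24 h by XTT as cell number. Loss of signal was fitted relative to DMSO negative control baseline.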

[2] = TOX21_p53_BLA_p2_viability: Viability Assessment in the Tox21 HCT-116 p53 Agonism Beta-lactamase Assay, Phase 2 (AID 2283591);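 also: compound exposure lasted 16 h at 37 °C; actives lower the ATP signal meaning cytotoxicity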
In short: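 HCT116 p53-bla cells, 4000/well, dosed after 5 h plating (217-fold dilution of DMSO stocks) and incubated 16 h at 37C. Viability taken as cellular ATP by CellTiter-Glo luminescence after 30 min RT; signal loss marks cytotoxicity.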

[3] = molecular target: Cellular tumor antigen p53 (Homo sapiens) (UniProt P04637); experiment: TOX21_p53_BLA_p2_ratio: Tox21 HCT-116 p53 Agonism Beta-lactamase Assay, Ratio, Phase 2 (AID 2283592)
Sequence of Cellular tumor antigen p53 (Homo sapiens) (P04637 whole entry, looked up): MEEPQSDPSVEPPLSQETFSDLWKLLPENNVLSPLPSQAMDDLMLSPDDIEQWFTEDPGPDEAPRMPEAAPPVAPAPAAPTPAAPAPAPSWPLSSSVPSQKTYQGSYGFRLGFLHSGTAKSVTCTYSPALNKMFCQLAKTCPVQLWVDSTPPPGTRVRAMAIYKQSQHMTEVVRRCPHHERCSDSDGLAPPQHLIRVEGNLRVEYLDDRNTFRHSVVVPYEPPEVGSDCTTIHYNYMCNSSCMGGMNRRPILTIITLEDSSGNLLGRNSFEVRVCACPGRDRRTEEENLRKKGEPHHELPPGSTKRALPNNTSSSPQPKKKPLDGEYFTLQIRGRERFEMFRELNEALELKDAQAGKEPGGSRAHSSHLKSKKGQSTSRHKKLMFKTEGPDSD
In short: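 HCT116 cells carrying a p53-responsive beta-lactamase reporter were plated, incubated 5 h at 37C, then dosed with compounds in DMSO (217-fold dilution) for 16 h. CCF4-AM substrate was added for 2 h at room temperature; the 460/530 nm emission ratio gave gain-of-signal activity relative to DMSO.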

[4] = TOX21_p53_BLA_p3_viability: Viability Assessment in the Tox21 HCT-116 p53 Agonism Beta-lactamase Assay, Phase 3 (AID 2283593);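 also: cells exposed to compound for 16 h before reading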
In short: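 HCT116 cells, 4000/well, dosed 5 h after plating by pin transfer (217-fold dilution from DMSO stock) and incubated 16 h at 37C, 5% CO2. Viability read as ATP luminescence with CellTiter-Glo after 30 min at room temperature.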

[5] = molecular target: Cellular tumor antigen p53 (Homo sapiens) (UniProt P04637); experiment: TOX21_p53_BLA_p3_ratio: Tox21 HCT-116 p53 Agonism Beta-lactamase Assay, Ratio, Phase 3 (AID 2283596)
In short: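 HCT116 p53-bla cells (4000/well) given compound in DMSO (217-fold dilution) after 5 h, incubated 16 h at 37C. CCF4-AM substrate 2 h at room temperature; 460/530 nm emission ratio, gain fitted against DMSO.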

[6] = molecular target: Cellular tumor antigen p53 (Homo sapiens) (UniProt P04637); experiment: TOX21_p53_BLA_p5_ratio: Tox21 HCT-116 p53 Agonism Beta-lactamase Assay, Ratio, Phase 5 (AID 2283599)
In short: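 HCT-116 p53-bla cells (4000/well) plated 5 h, dosed with compound (217-fold DMSO dilution) for 16 h at 37 C; CCF4-AM substrate 2 h at room temperature. Activity is the 460/530 nm emission ratio (405 nm excitation), fitted in gain-of-signal direction versus DMSO.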

[7] = TOX21_p53_BLA_p4_viability: Viability Assessment in the Tox21 HCT-116 p53 Agonism Beta-lactamase Assay, Phase 4 (AID 2283597);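 also: hits lower the luminescence signal meaning cytotoxicity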
In short: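 HCT116 p53-bla cells (4000/well) rested 5 h at 37C, then received compounds in DMSO (217-fold dilution) for 16 h at 37C, 5% CO2. CellTiter-Glo was added after the CCF4-AM read, and luminescence was read after 30 min at room temperature.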

Measured: AC50

CCC(C)(C)c1cc(O)c(C(C)(C)CC)cc1O
not listed: [7]
inactive: all other assays above

CCCCCCCCCC(=O)OCC
inactive: [1] | [2] | [3] | [5]

CCc1cccc(O)c1
not listed: [4] | [6]
inactive: all other assays above

CC(=O)C1C(=O)C=C(C)OC1=O (stereo not drawn)
not listed: [4] | [7]
inactive: all other assays above

Nc1ccn([C@H]2CC[C@@H](CO)O2)c(=O)n1
not listed: [4]
inactive: all other assays above

CCCCCCCCCCCCCCCCCC(=O)OCCCCCCCCCCCCCC(C)C
not listed: [4] | [5]
inactive: all other assays above

CCCCCCC(C)O (stereo not drawn)
not listed: [4]
inactive: all other assays above

CN(C)CCC=C1c2ccccc2CCc2ccccc21
inactive: [3] | [5] | [7]
active: [1] 157 µM | [2] 74.2 µM | [7] 72.1 µM

c1ccc(Cc2ccccc2)cc1
inactive: [1] | [2] | [3] | [5]

COc1ccccc1NC(=O)CC(C)=O
not listed: [4]
inactive: all other assays above

CCCCCCOC(C)=O
active: [7] 24.9 µM
not listed: [4]
inactive: all other assays above

CCOC(=O)CC1(C)OCC(C)O1 (stereo not drawn)
not listed: [5] | [7]
inactive: all other assays above

COc1ccc(OC)cc1
not listed: [4]
inactive: all other assays above

CC(C)C(=O)OCC=Cc1ccccc1
not listed: [4]
inactive: all other assays above

CC(O)CNCC(C)O (stereo not drawn)
not listed: [4]
inactive: all other assays above

CC(CCO)CC(C)(C)C (stereo not drawn)
not listed: [4] | [6]
inactive: all other assays above

Nc1ccc(O)c(N)c1
not listed: [4]
inactive: all other assays above

CC(C)(C)C1CCC(O)CC1 (stereo not drawn)
not listed: [3] | [6]
inactive: all other assays above
